# Assay results as given in article PMC11006913.
# Numbering of substitutions follows the chain as printed.
# Tests used:
# Assay in all cases: PBM; 200 nM protein, PBS
# Conditions in all cases: dsDNA, one strand shown
# [1] = target: T1, VENTX (Homo sapiens, UniProt O95231 78-163, R121Q)
# T1 sequence: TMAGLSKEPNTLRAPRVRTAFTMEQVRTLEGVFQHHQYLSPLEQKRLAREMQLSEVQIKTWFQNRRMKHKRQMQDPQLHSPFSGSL
# [2] = target: T2, VENTX (Homo sapiens, UniProt O95231 78-163)
# T2 sequence: T1 sequence with Q44R
# [3] = target: T3, VENTX (Homo sapiens, UniProt O95231 78-163, Y115F)
# T3 sequence: T1 sequence with Y38F, Q44R
# [4] = target: PRRX1 (Homo sapiens, UniProt P54821 80-166, F113S)
# [5] = target: PRRX1 (Homo sapiens, UniProt P54821 80-166)
# Chain of PRRX1 (Homo sapiens, UniProt P54821 80-166) (P54821 80-166): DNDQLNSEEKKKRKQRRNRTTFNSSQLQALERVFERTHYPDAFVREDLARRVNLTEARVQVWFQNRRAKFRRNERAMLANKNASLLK
# Chain of PRRX1 (Homo sapiens, UniProt P54821 80-166, F113S) (P54821 80-166 F113S): as the sequence (P54821 80-166) above, with F34S counted along it
Sequence,binding signal [1],binding signal [2],binding signal [3],binding signal [4],binding signal [5]
CCGATTAA,"11.3 upbm affinity estimate (log intensity, higher = more binding, comparable within an allelic series)","12.5 upbm affinity estimate (log intensity, higher = more binding, comparable within an allelic series)","11.3 upbm affinity estimate (log intensity, higher = more binding, comparable within an allelic series)",,
CCGAGTCC,"8.15 upbm affinity estimate (log intensity, higher = more binding, comparable within an allelic series)","8.13 upbm affinity estimate (log intensity, higher = more binding, comparable within an allelic series)","8.08 upbm affinity estimate (log intensity, higher = more binding, comparable within an allelic series)","9.18 upbm affinity estimate (log intensity, higher = more binding, comparable within an allelic series)","9.67 upbm affinity estimate (log intensity, higher = more binding, comparable within an allelic series)"
GTCCACGA,"8.05 upbm affinity estimate (log intensity, higher = more binding, comparable within an allelic series)","7.92 upbm affinity estimate (log intensity, higher = more binding, comparable within an allelic series)","7.98 upbm affinity estimate (log intensity, higher = more binding, comparable within an allelic series)",,
CCAAATTA,"10.8 upbm affinity estimate (log intensity, higher = more binding, comparable within an allelic series)","11.4 upbm affinity estimate (log intensity, higher = more binding, comparable within an allelic series)","10.8 upbm affinity estimate (log intensity, higher = more binding, comparable within an allelic series)",,
GTTAATAA,"10.8 upbm affinity estimate (log intensity, higher = more binding, comparable within an allelic series)","11.2 upbm affinity estimate (log intensity, higher = more binding, comparable within an allelic series)","10.6 upbm affinity estimate (log intensity, higher = more binding, comparable within an allelic series)",,
ACTATTTA,"10.1 upbm affinity estimate (log intensity, higher = more binding, comparable within an allelic series)","10.6 upbm affinity estimate (log intensity, higher = more binding, comparable within an allelic series)","10.1 upbm affinity estimate (log intensity, higher = more binding, comparable within an allelic series)",,
GCGCAGCA,"7.82 upbm affinity estimate (log intensity, higher = more binding, comparable within an allelic series)","7.9 upbm affinity estimate (log intensity, higher = more binding, comparable within an allelic series)","7.91 upbm affinity estimate (log intensity, higher = more binding, comparable within an allelic series)",,
ACCACGCC,"7.95 upbm affinity estimate (log intensity, higher = more binding, comparable within an allelic series)","8.09 upbm affinity estimate (log intensity, higher = more binding, comparable within an allelic series)","7.97 upbm affinity estimate (log intensity, higher = more binding, comparable within an allelic series)",,
CCGGGTGC,"8.11 upbm affinity estimate (log intensity, higher = more binding, comparable within an allelic series)","8.38 upbm affinity estimate (log intensity, higher = more binding, comparable within an allelic series)","8.21 upbm affinity estimate (log intensity, higher = more binding, comparable within an allelic series)",,
GCTCCGCC,"8.31 upbm affinity estimate (log intensity, higher = more binding, comparable within an allelic series)","8.4 upbm affinity estimate (log intensity, higher = more binding, comparable within an allelic series)","8.22 upbm affinity estimate (log intensity, higher = more binding, comparable within an allelic series)",,
GGTCGGGA,"8.05 upbm affinity estimate (log intensity, higher = more binding, comparable within an allelic series)","8.36 upbm affinity estimate (log intensity, higher = more binding, comparable within an allelic series)","8.02 upbm affinity estimate (log intensity, higher = more binding, comparable within an allelic series)",,
TCGATTAA,"11.4 upbm affinity estimate (log intensity, higher = more binding, comparable within an allelic series)","12.3 upbm affinity estimate (log intensity, higher = more binding, comparable within an allelic series)","11.2 upbm affinity estimate (log intensity, higher = more binding, comparable within an allelic series)",,
CCCCATTA,"11.5 upbm affinity estimate (log intensity, higher = more binding, comparable within an allelic series)","12.3 upbm affinity estimate (log intensity, higher = more binding, comparable within an allelic series)","11.3 upbm affinity estimate (log intensity, higher = more binding, comparable within an allelic series)",,
TTACATAA,"9.95 upbm affinity estimate (log intensity, higher = more binding, comparable within an allelic series)","10.4 upbm affinity estimate (log intensity, higher = more binding, comparable within an allelic series)","9.97 upbm affinity estimate (log intensity, higher = more binding, comparable within an allelic series)",,
CTACCCGC,"8.06 upbm affinity estimate (log intensity, higher = more binding, comparable within an allelic series)","8.07 upbm affinity estimate (log intensity, higher = more binding, comparable within an allelic series)","8.08 upbm affinity estimate (log intensity, higher = more binding, comparable within an allelic series)",,
AATCCATT,"10.1 upbm affinity estimate (log intensity, higher = more binding, comparable within an allelic series)","10.5 upbm affinity estimate (log intensity, higher = more binding, comparable within an allelic series)","9.94 upbm affinity estimate (log intensity, higher = more binding, comparable within an allelic series)",,
CCCCGTAC,"8.03 upbm affinity estimate (log intensity, higher = more binding, comparable within an allelic series)","8.06 upbm affinity estimate (log intensity, higher = more binding, comparable within an allelic series)","8.02 upbm affinity estimate (log intensity, higher = more binding, comparable within an allelic series)",,
AGCGATTA,"11.2 upbm affinity estimate (log intensity, higher = more binding, comparable within an allelic series)","12.3 upbm affinity estimate (log intensity, higher = more binding, comparable within an allelic series)","11.3 upbm affinity estimate (log intensity, higher = more binding, comparable within an allelic series)",,
ACCCGTGC,"8.15 upbm affinity estimate (log intensity, higher = more binding, comparable within an allelic series)","8.32 upbm affinity estimate (log intensity, higher = more binding, comparable within an allelic series)","8.18 upbm affinity estimate (log intensity, higher = more binding, comparable within an allelic series)",,
CGCTAGGC,"8.19 upbm affinity estimate (log intensity, higher = more binding, comparable within an allelic series)","8.31 upbm affinity estimate (log intensity, higher = more binding, comparable within an allelic series)","8.19 upbm affinity estimate (log intensity, higher = more binding, comparable within an allelic series)",,
CGAGCCAC,"8.17 upbm affinity estimate (log intensity, higher = more binding, comparable within an allelic series)","8.51 upbm affinity estimate (log intensity, higher = more binding, comparable within an allelic series)","8.31 upbm affinity estimate (log intensity, higher = more binding, comparable within an allelic series)",,
AAACTAAT,"11 upbm affinity estimate (log intensity, higher = more binding, comparable within an allelic series)","11.7 upbm affinity estimate (log intensity, higher = more binding, comparable within an allelic series)","11 upbm affinity estimate (log intensity, higher = more binding, comparable within an allelic series)",,
ACGTAATA,"10.2 upbm affinity estimate (log intensity, higher = more binding, comparable within an allelic series)","10.5 upbm affinity estimate (log intensity, higher = more binding, comparable within an allelic series)","10.1 upbm affinity estimate (log intensity, higher = more binding, comparable within an allelic series)",,
AGCCCGAA,"8.34 upbm affinity estimate (log intensity, higher = more binding, comparable within an allelic series)","8.32 upbm affinity estimate (log intensity, higher = more binding, comparable within an allelic series)","8.13 upbm affinity estimate (log intensity, higher = more binding, comparable within an allelic series)",,
GCTAAATA,"10.1 upbm affinity estimate (log intensity, higher = more binding, comparable within an allelic series)","10.6 upbm affinity estimate (log intensity, higher = more binding, comparable within an allelic series)","10 upbm affinity estimate (log intensity, higher = more binding, comparable within an allelic series)",,
CATGGCGG,"7.95 upbm affinity estimate (log intensity, higher = more binding, comparable within an allelic series)","7.8 upbm affinity estimate (log intensity, higher = more binding, comparable within an allelic series)","7.87 upbm affinity estimate (log intensity, higher = more binding, comparable within an allelic series)",,
AAATTCGT,"9.56 upbm affinity estimate (log intensity, higher = more binding, comparable within an allelic series)","9.96 upbm affinity estimate (log intensity, higher = more binding, comparable within an allelic series)","9.72 upbm affinity estimate (log intensity, higher = more binding, comparable within an allelic series)",,
CGGGCGCC,"8.04 upbm affinity estimate (log intensity, higher = more binding, comparable within an allelic series)","8.22 upbm affinity estimate (log intensity, higher = more binding, comparable within an allelic series)","8.23 upbm affinity estimate (log intensity, higher = more binding, comparable within an allelic series)",,
AATATTTG,"9.84 upbm affinity estimate (log intensity, higher = more binding, comparable within an allelic series)","10 upbm affinity estimate (log intensity, higher = more binding, comparable within an allelic series)","9.7 upbm affinity estimate (log intensity, higher = more binding, comparable within an allelic series)",,
